# Laboratory results reported in PubChem BioAssay (EPA / NIEHS).
# “And” between values parts separate entries of the source, which are not always exact repeats. Equal values may be shown once. Records with an inconclusive call do not appear. Where a structure was tested more than once in an assay, its records may differ in their call. The source made the active and inactive calls. The calls were made as follows: active = hit-call score of the fitted dose curve at least 0.9, where 1 is the maximum; inconclusive = response in the unintended direction; inactive = score below 0.9.
# System: zebrafish Estrogen Receptor (ER2b), gene 317733
# Experiment: ATG_zfER2b_XSP2: Attagene TRANS-FACTORIAL Multi-Species (XSP2) HepG2 Assay for zebrafish Estrogen Receptor (ER2b) (AID 2283823);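 also: fitted upward as reporter gain over DMSO so potency reflects activation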
# In short: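 Read-out: fluorescent reporter mRNA, measured by RT-PCR then capillary electrophoresis after HpaI digestion. HepG2 cells carried transiently transfected multi-reporter TRANS constructs (NR-Gal4 chimeras); 24 h chemical exposure; activity scored upward versus DMSO control.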
row,SMILES,AC50
1,CCCCCCCCOC(=O)c1ccc(O)cc1,14.9 µM (active) and 2.94 µM (active)
2,C#C[C@]1(O)CC[C@H]2[C@@H]3CCc4cc(O)ccc4[C@H]3CC[C@@]21C,0.000204 µM (active)
3,O=c1cc(-c2ccc(O)cc2)oc2cc(O)cc(O)c12,1.69 µM (active) and 1.07 µM (active)
4,CCCCCC(=O)O[C@]1(C(C)=O)CC[C@H]2[C@@H]3CCC4=CC(=O)CC[C@]4(C)[C@H]3CC[C@@]21C,7.02 µM (active)
5,CC(C)(C)c1ccc(S)cc1,179 µM (active)

# System: frog Estrogen Receptor (ER2), gene 100174814
# Experiment: ATG_frER2_XSP2: Attagene TRANS-FACTORIAL Multi-Species (XSP2) HepG2 Assay for frog Estrogen Receptor (ER2) (AID 2283828)
# In short: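 Cells were transfected with reporter constructs under GAL4-UAS control, dosed with chemicals for 24 h, then lysed for RNA; the frog ER2-driven reporter mRNA was quantified by capillary electrophoresis of labeled PCR fragments, with activity fitted upward from DMSO.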
SMILES,AC50,outcome
CCCCCCCCOC(=O)c1ccc(O)cc1,9.18 µM (active) and 803 nM (active),
C#C[C@]1(O)CC[C@H]2[C@@H]3CCc4cc(O)ccc4[C@H]3CC[C@@]21C,1.35 nM (active),
O=c1cc(-c2ccc(O)cc2)oc2cc(O)cc(O)c12,3.85 µM (active) and 215 nM (active),
CCCCCC(=O)O[C@]1(C(C)=O)CC[C@H]2[C@@H]3CCC4=CC(=O)CC[C@]4(C)[C@H]3CC[C@@]21C,,inactive

# Biological target: Peroxisome proliferator-activated receptor gamma (Homo sapiens) (UniProt P37231)
# Sequence (P37231 whole entry, looked up): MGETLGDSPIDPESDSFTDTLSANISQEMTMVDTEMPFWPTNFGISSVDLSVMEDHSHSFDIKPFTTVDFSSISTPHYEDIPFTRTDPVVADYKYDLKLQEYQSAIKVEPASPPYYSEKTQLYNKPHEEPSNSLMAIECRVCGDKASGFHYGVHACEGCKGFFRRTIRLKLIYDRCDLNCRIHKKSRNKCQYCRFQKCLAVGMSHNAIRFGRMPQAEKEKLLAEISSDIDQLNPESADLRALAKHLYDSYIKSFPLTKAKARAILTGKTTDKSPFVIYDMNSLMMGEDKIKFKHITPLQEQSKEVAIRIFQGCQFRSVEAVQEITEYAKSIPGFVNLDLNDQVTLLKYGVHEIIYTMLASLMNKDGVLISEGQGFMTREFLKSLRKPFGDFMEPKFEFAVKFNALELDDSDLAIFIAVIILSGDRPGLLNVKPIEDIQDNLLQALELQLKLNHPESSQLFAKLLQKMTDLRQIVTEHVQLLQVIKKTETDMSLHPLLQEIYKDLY
# Experiment: ATG_hPPARg_XSP2: Attagene TRANS-FACTORIAL Multi-Species (XSP2) HepG2 Assay for human Peroxisome Proliferator-activated Receptor gamma (PPARg) (AID 2283829);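 also: actives raise reporter mRNA above DMSO so AC50 reflects PPARg activation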
# In short: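 HepG2 cells transiently transfected with multiplexed GAL4-UAS reporter units for chimeric NR-Gal4 receptors, dosed 24 h. Reporter mRNA quantified by RT-PCR, 6-FAM labeling, HpaI digestion and capillary electrophoresis; gain-of-signal fitted against DMSO baseline.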
SMILES,outcome,AC50
C#C[C@]1(O)CC[C@H]2[C@@H]3CCc4cc(O)ccc4[C@H]3CC[C@@]21C,inactive,
O=c1cc(-c2ccc(O)cc2)oc2cc(O)cc(O)c12,,27.8 µM (active) and 12.8 µM (active)
CCCCCC(=O)O[C@]1(C(C)=O)CC[C@H]2[C@@H]3CCC4=CC(=O)CC[C@]4(C)[C@H]3CC[C@@]21C,,2.88 µM (active) and 2.34 µM (active)
CC(C)(C)c1ccc(S)cc1,inactive,3.68 µM (active)

# Biological target: mouse Peroxisome Proliferator-activated Receptor gamma (PPARg), Pparg (gene 19016) (UniProt P37238)
# Sequence (P37238 whole entry, looked up): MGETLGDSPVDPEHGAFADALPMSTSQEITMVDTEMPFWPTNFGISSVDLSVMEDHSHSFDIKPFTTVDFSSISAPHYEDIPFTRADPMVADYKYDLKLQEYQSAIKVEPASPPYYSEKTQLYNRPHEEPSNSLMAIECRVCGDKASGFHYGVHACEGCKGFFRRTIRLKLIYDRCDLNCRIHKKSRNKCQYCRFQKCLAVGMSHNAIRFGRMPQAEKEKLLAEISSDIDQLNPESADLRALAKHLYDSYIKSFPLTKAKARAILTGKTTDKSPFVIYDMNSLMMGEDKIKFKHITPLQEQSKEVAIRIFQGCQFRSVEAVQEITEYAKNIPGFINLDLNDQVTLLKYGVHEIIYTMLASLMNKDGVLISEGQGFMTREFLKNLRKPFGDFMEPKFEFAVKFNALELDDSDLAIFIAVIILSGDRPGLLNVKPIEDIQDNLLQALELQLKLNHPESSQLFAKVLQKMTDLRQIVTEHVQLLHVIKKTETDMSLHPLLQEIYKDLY
# Experiment: ATG_mPPARg_XSP2: Attagene TRANS-FACTORIAL Multi-Species (XSP2) HepG2 Assay for mouse Peroxisome Proliferator-activated Receptor gamma (PPARg) (AID 2283830);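 also: hits are gains in reporter mRNA above DMSO so AC50 marks activation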
# In short: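 Multiplexed TRANS reporter readout: after 24 h chemical exposure of transfected HepG2 cells (with 3 nM 6-alpha-fluorotestosterone, 1.5 nM norgestrel present), RNA reverse-transcribed, amplified, 6-FAM-labelled and resolved by capillary electrophoresis; mouse PPARg-Gal4 induction scored against DMSO.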
SMILES,AC50,outcome
O=c1cc(-c2ccc(O)cc2)oc2cc(O)cc(O)c12,27.5 µM (active) and 16.2 µM (active),
CCCCCC(=O)O[C@]1(C(C)=O)CC[C@H]2[C@@H]3CCC4=CC(=O)CC[C@]4(C)[C@H]3CC[C@@]21C,7.63 µM (active) and 3.17 µM (active),
CC(C)(C)c1ccc(S)cc1,,inactive

# Biological target: Nuclear receptor subfamily 1 group I member 2 (Mus musculus) (UniProt O54915)
# Sequence (O54915 whole entry, looked up): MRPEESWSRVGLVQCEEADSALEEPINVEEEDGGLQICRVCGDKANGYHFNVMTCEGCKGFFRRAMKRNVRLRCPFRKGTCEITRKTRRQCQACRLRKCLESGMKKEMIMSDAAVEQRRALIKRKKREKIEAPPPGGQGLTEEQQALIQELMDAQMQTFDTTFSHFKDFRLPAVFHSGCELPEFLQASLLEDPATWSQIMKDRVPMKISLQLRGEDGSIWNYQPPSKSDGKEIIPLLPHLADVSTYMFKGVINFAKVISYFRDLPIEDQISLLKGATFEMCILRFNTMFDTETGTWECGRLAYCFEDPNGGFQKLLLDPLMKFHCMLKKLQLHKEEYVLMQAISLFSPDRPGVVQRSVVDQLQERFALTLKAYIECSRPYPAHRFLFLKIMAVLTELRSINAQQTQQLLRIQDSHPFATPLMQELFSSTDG
# Experiment: ATG_mPXR_XSP2: Attagene TRANS-FACTORIAL Multi-Species (XSP1) HepG2 Assay for mouse Pregnane X Receptor (PXR) (AID 2283831)
# In short: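 HepG2 cells transiently transfected with GAL4-UAS reporter units expressing chimeric NR-GAL4 proteins; reporter mRNA measured 24 h after dosing by RT-PCR with 6-FAM labelling and capillary electrophoresis, gain of signal relative to DMSO.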
SMILES,outcome,AC50
CCCCCCCCOC(=O)c1ccc(O)cc1,inactive,
O=c1cc(-c2ccc(O)cc2)oc2cc(O)cc(O)c12,,26.9 µM (active)
CC/C(=C(\c1ccccc1)c1ccc(OCCN(C)C)cc1)c1ccccc1,inactive,
CCCCCC(=O)O[C@]1(C(C)=O)CC[C@H]2[C@@H]3CCC4=CC(=O)CC[C@]4(C)[C@H]3CC[C@@]21C,inactive,
CC(C)(C)c1ccc(S)cc1,inactive,
